# Data taken from PubChem BioAssay (Tox21).
# Results filed as inconclusive are left out. Values without a mark were called inactive. Calls come from the whole dose curve; as a rule, active = well fitted inhibition curve with a large enough effect in the repeat runs; inconclusive = weak or mixed curves, or effect the other way; inactive = no such curve, though single readings can be large or run the other way.
# Test: qHTS assay to identify small molecule antagonists of the retinoic acid receptor (RAR) signaling pathway (AID 1159552; note: nearly all actives have a fitted effect of over 50% in size)
# Details: C3RL4 RARE luciferase reporter, retinol-stimulated, 6 h; series mostly up to 92.4 µM; activity, negative = inhibition: at the top concentration
# Summary of the method: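 RARE-luc C3RL4 cells; cpds + 1 uM (final) retinol, 6 hr, 37 C/5% CO2; luciferase reagent, 30 min RT, luminescence readout. Inhibitors of retinol-driven signal scored.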
# % is set by controls: 0 for no effect and ±100 for the full control effect.
row,SMILES,"activity, negative = inhibition"
1,NNc1nnc(NN)c2ccccc12,83.4% [at 42.5 µM]
2,O=C(O)c1ccc(Cl)cc1Cl,5.69%
3,O=C(O)c1cc(Cl)cc([N+](=O)[O-])c1Cl,1.71%
4,O=S(=O)(O)c1ccc2cc(O)c(S(=O)(=O)O)cc2c1,14.4%
5,CC(=O)Nc1cccc(C)c1,25.2%
6,OC[C@H](Cc1cccc(O)c1)[C@H](CO)Cc1cccc(O)c1,44.4%
7,Cc1ccc2ccc(Cl)cc2n1,0.0472% [at 42.5 µM]
8,CC(=O)OC(C)OC(=O)C(C)c1ccc(-c2ccccc2)c(F)c1 (configuration not stated),6.75% [at 42.5 µM]
9,Cc1ccc2c(c1)OCC(=O)CO2,25.8%
10,Cc1cc2cc3c(C)cc(=O)oc3c(C)c2o1,30.8% [at 42.5 µM]
11,CC(C)c1ccc2cc(C(C)C)ccc2c1,80.7%
12,COc1ccc(-c2cc(=O)c3c(O)cc(O[C@@H]4O[C@H](CO[C@@H]5O[C@@H](C)[C@H](O)[C@@H](O)[C@H]5O)[C@@H](O)[C@H](O)[C@H]4O)cc3o2)cc1O,7.12% [at 42.5 µM]
